Hits are enriched below; roughly 2.4% of the tested compounds scored in any of these assays.
Cruzain inh Det: qHTS Assay for Promiscuous and Specific Inhibitors of Cruzain (with detergent); Cruzipain (Trypanosoma cruzi), P25779; Potency, µM, hits mostly inhibitors; AID 1478, 2009; purified cruzain, Z-FR-AMC fluorescence, 0.01% Triton; 200,000 tested, 0.43% active; note: nearly all actives have a fitted effect of over 40% in size
Target sequence (P25779 123-467 limits assumed): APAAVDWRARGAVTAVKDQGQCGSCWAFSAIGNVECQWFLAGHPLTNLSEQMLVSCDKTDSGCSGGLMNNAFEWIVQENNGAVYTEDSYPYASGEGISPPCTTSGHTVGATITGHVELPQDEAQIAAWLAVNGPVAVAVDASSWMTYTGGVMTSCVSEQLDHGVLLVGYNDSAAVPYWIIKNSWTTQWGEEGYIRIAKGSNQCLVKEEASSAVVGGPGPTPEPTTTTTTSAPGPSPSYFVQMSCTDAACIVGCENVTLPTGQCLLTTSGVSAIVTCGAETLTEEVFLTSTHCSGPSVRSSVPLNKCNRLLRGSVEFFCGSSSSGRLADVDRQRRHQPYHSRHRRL
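Detergent-containing arm of a paired screen for aggregation-based inhibition: 0.01% Triton X-100 present. Cruzain at 1.5 nM cleaved 2 uM Z-FR-AMC at pH 5.5 with 5 mM DTT; AMC fluorescence gain over 60 s measured activity.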
Cruzain inh noDet: qHTS Assay for Promiscuous and Specific Inhibitors of Cruzain (without detergent); AID 1476, 2009; Potency, µM, usual class: inhibitors; 200,000 tested, 2.3% active; purified cruzain, Z-FR-AMC fluorescence, no detergent; note: nearly all actives have a fitted effect of over 40% in size
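Detergent-free condition (0.00005% Triton X-100) in acetate buffer pH 5.5 with DTT. 1.5 nM enzyme and compound were pre-mixed 15 min, then 2 uM Z-FR-AMC substrate added; reaction progress from fluorescence change between first and third reads (60 s).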
A number is an active result. Calls come from the whole dose curve; as a rule, active = well fitted curve in the direction sought with a large enough effect; inconclusive = small, poorly fitted or top-dose-only effect, or another doubt; inactive = no such curve, though single readings can be large; an effect the other way counts as inactive or inconclusive.

O=c1c(Oc2ccccc2F)coc2cc(OCc3cnn(-c4ccccc4)c3)ccc12 was read as Cruzain inh Det inactive and Cruzain inh noDet inactive.
`CCn1c2ccccc2c2cc(NC(=O)C(C)Oc3ccccc3)ccc21` (stereo unspecified) gave Cruzain inh Det inactive and Cruzain inh noDet inconclusive.
Screening Cc1onc(-c2c(Cl)cccc2Cl)c1C(=O)NC(=S)Nc1sc2c(c1C(N)=O)CCC(C)C2 (stereo unspecified) returned Cruzain inh Det inactive and Cruzain inh noDet 4µM.
`CCOc1ccccc1CNC(=O)c1oc2c(c1C)-c1[nH]ncc1CC2` gave Cruzain inh Det inactive and Cruzain inh noDet inactive.
CC(C)C1=C[C@@]23CC[C@@H]4[C@](C)(CCC[C@@]4(C)C(=O)O)[C@@H]2C[C@@H]1[C@@H](C(=O)O)[C@@H]3C(=O)O was read as Cruzain inh Det inactive and Cruzain inh noDet inactive.
C=C(C)CN=C1NN=C(c2cc(C)n(-c3ccc(C)cc3)c2C)CS1 was read as Cruzain inh Det inactive and Cruzain inh noDet 7.9µM.
`NS(=O)(=O)c1ccc(N=Nc2cc3ccccc3c(C(=O)O)c2O)cc1` gave Cruzain inh Det inactive and Cruzain inh noDet inactive.
For CCC1CCCCN1CCCNC(=O)c1ccc2c(c1)N(Cc1ccccc1F)C(=O)c1ccccc1S2(=O)=O (stereo unspecified) the results were Cruzain inh Det inactive and Cruzain inh noDet inactive.
Screening N#Cc1cc(C(=O)c2cc(Cl)ccc2O)cn(-c2ccccc2)c1=O returned Cruzain inh Det inactive and Cruzain inh noDet inactive.
`CS(=O)(=O)N1CCc2cc(-c3csc(NC(=O)Cc4cccs4)n3)ccc21` gave Cruzain inh Det inactive and Cruzain inh noDet 20µM.
`COc1ccc(/C=C/C(=O)Nc2cc(S(=O)(=O)N3CCCCC3)ccc2N2CCCCC2)cc1OC` gave Cruzain inh Det inactive and Cruzain inh noDet inactive.
COc1cc(S(=O)(=O)NCCc2c(C)[nH]c3ccccc23)c(C)cc1C was read as Cruzain inh Det inactive and Cruzain inh noDet inactive.
For COc1ccc2c(c1)c(CC(=O)Nc1ccccc1OC)c(C)n2C(=O)c1ccc(Cl)cc1 the results were Cruzain inh Det inactive and Cruzain inh noDet 15.8µM.
Cn1c(=O)c2c(SCC(=O)Nc3ccccc3C(F)(F)F)nc(C3CCCC3)nc2n(C)c1=O was read as Cruzain inh Det inactive and Cruzain inh noDet inactive.
For O=C(N/N=C/c1ccc(OC(=O)c2cccs2)cc1)c1cccc(F)c1 the results were Cruzain inh Det inactive and Cruzain inh noDet 20µM.
Screening Cc1sc2ncnc(SCC(=O)c3cccs3)c2c1C returned Cruzain inh Det inactive and Cruzain inh noDet inconclusive.
O=[N+]([O-])c1ccc(C2Oc3ccccc3C3CC(c4ccccc4)=NN32)s1 (stereo unspecified) was read as Cruzain inh Det inactive and Cruzain inh noDet 16µM.
Screening CCOC(=O)c1ccc(NC(=O)Cn2cnc3sc(C(=O)OCC)c(C)c3c2=O)cc1 returned Cruzain inh Det inactive and Cruzain inh noDet inactive.
CCCn1c(=O)c2ccccc2n2c(SCc3nc4ccccc4s3)nnc12 was read as Cruzain inh Det inactive and Cruzain inh noDet 13µM.
Screening CCOc1ccc(OCC(=O)NCCS(=O)(=O)N2CCN(c3ccccc3F)CC2)cc1 returned Cruzain inh Det inactive and Cruzain inh noDet inactive.
Cc1cccc(S(=O)(=O)c2c(N)n(/N=C/c3ccccc3)c3nc4ccccc4nc23)c1 was read as Cruzain inh Det inactive and Cruzain inh noDet 4µM.
O=C(CCS(=O)(=O)c1ccccc1)Nc1ccc(-c2nc3ccccc3s2)c(O)c1 was read as Cruzain inh Det inactive and Cruzain inh noDet 10µM.
For Cc1cccc(OCCOc2ccc(/C=N/NC(=O)Cc3nnc(N)s3)cc2)c1 the results were Cruzain inh Det inactive and Cruzain inh noDet 5µM.
Screening Oc1ccc(C2=NNC(=NCc3ccc4c(c3)OCO4)SC2)c(O)c1 returned Cruzain inh Det inactive and Cruzain inh noDet inconclusive.
`COc1ccc(C(=O)Nc2ccc3nc(SCC(=O)N(C)c4ccccc4)sc3c2)cc1` gave Cruzain inh Det inactive and Cruzain inh noDet inactive.
CCOC(=O)c1cccc(NC(=O)N2Cc3ccccc3Oc3ncccc32)c1 was read as Cruzain inh Det inactive and Cruzain inh noDet inactive.
CCc1nn(CC(=O)NCc2cccc(OC)c2OC)c(=O)c2cc3occc3n12 was read as Cruzain inh Det inactive and Cruzain inh noDet inactive.
For CCOC(=O)c1c(NC(=O)COC(=O)Cn2cnc3ccccc32)sc(C)c1C the results were Cruzain inh Det inactive and Cruzain inh noDet inactive.
`COC(=O)c1ccc(NC(=S)NC(=O)c2cc(-c3ccccc3)nc3ccccc23)cc1` gave Cruzain inh Det inactive and Cruzain inh noDet 10µM.
Screening COc1ccccc1[C@@H]1C(c2ccccc2)=NN(c2ccccc2)[C@H]1C(=O)N1CCOC1=O returned Cruzain inh Det inactive and Cruzain inh noDet inconclusive.
For CCc1cc2c(-c3ccccc3)cc(=O)oc2cc1OC(=O)c1cccs1 the results were Cruzain inh Det inactive and Cruzain inh noDet inactive.
Screening CSCCC(NC(=O)c1cccc([N+](=O)[O-])c1)c1nc2ccccc2[nH]1 (stereo unspecified) returned Cruzain inh Det inactive and Cruzain inh noDet inconclusive.
